Results: PubChem BioAssay (NCATS)
A number with no mark means an inactive call. The rule behind the calls is not given here.

test system: HIV-1 nucleocapsid protein NCp7 (binding to TG oligonucleotide); test: HIV Nucleocapsid (AID 346); conditions: HIV-1 NC / fluorescein-TGTGTGTG probe, fluorescence polarization;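 note: potency is for inhibitors that block NC binding and lower polarization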
Method in brief: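 Fluorescence polarization readout: labelled TG4xF oligo (10 nM) with 100 nM nucleocapsid protein, high-salt (250mM NaCl) Hepes pH 7.5 buffer containing zinc and fresh reducing agents. Compounds added by pin tool; incubation 1 hr, room temperature.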
Potency is the fitted concentration of half-maximal effect.

Compound	Potency
COc1cccc(Nc2ncc3nc(-c4ccc(Cl)cc4)c(=O)n(C[C@H]4CCCO4)c3n2)c1	> 20 µM
Clc1ccccc1-c1nc(N2CCNCC2)c2ccccc2n1	> 20 µM
COc1ncc2nc(CCc3ccccc3)c(=O)n(C)c2n1	> 20 µM
CS(=O)(=O)Nc1cccc(-c2nc(NCc3ccccc3)c3ccccc3n2)c1	> 20 µM
CN(C)Cc1ccccc1-c1nc(NCc2ccccc2)c2ccccc2n1	> 20 µM
CN1CCN(c2ncc3nc(-c4cccs4)c(=O)n(CCc4ccccc4)c3n2)CC1	> 20 µM
COc1ccccc1-c1cncnc1NCc1ccccc1	> 20 µM
Cc1noc(C)c1C(=O)N1CCC[C@@]2(CCN(Cc3nccs3)C2)C1	> 20 µM
CC(C)NC(=O)N1CCC2(CC1)CCN(C(=O)c1ccco1)CC2	> 20 µM
COCCNc1ccnc(-c2ccccc2C)n1	> 20 µM
COCC(=O)N1CCC2(CC1)CN(c1cccc(-c3ccccc3)c1)C2	> 20 µM
CC(C)CN1CC2(CCN(C(=O)c3cnccn3)CC2)C1	> 20 µM
COC(=O)N1CCC2(CC1)CN(C(=O)Nc1ccc(OC)cc1)C2	> 20 µM
COc1ccc(C(=O)N2CCC3(CC2)CCN(c2cccc(-c4ccccc4)c2)CC3)cc1	> 20 µM
O=C(c1ccco1)N1CCC2(CCCN(Cc3ccncc3)C2)CC1	> 20 µM
COCCn1c(=O)c(-c2cccc(C#N)c2)nc2cnc(N3CCOCC3)nc21	> 20 µM
CN1CCN(c2cc(-c3ccc(N(C)C)cc3)ncn2)CC1	> 20 µM
O=c1c(-c2cc(F)cc(F)c2)nc2cnc(N3CCOCC3)nc2n1C1CC1	> 20 µM
COc1ccc(-n2c(=O)c(-c3ccc(Cl)cc3)nc3cnc(N4CCNCC4)nc32)cc1	> 20 µM
FC(F)(F)c1cc(CN2CC[C@@]3(CCCNC3)C2)cc(C(F)(F)F)c1	> 20 µM
c1ccc2c(-n3ccnc3)nc(-c3ccoc3)nc2c1	> 20 µM
COc1cccc(Nc2ncc3nc(-c4cccs4)c(=O)n(CCC#N)c3n2)c1	> 20 µM
O=C(c1csnn1)N1CCC2(CC1)CN(c1ccccc1)C2	> 20 µM
COc1cccc(-c2cncnc2NCc2cccc(C)c2)c1	> 20 µM
